Inconclusive results are not listed. Activity calls are given as the source filed them. The calls were made as follows: active = hit-call score of the fitted dose curve at least 0.9, where 1 is the maximum; inconclusive = response in the unintended direction; inactive = score below 0.9.

Experimental findings from PubChem BioAssay (EPA / NIEHS) are described below.

Assay [1] has as its target human Neurotensin Receptor (NTS), NTSR1 (gene 4923) (UniProt P30989). Put plainly: NVS_GPCR_hNTS: NovaScreen (NVS) G Protein-Coupled Receptor Assay for human Neurotensin Receptor (NTS) (AID 2283279). The essentials: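 Compounds competed with a radiolabelled ligand for binding to CHO-derived human neurotensin receptor; bound signal counted after filtration, 1 h. Screened first at a single concentration of 25 uM in duplicate, then concentration series to 50 uM maximum for actives.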

Assay [2] concerns the target mouse Cholecystokinin, CCK2 Receptor (CCKB), Cckbr (gene 12426) (UniProt P56481). The assay can be described thus: NVS_GPCR_mCKKBCentral: NovaScreen (NVS) G Protein-Coupled Receptor Assay for mouse Cholecystokinin, CCK2 Receptor (CCKB) (AID 2283293). The method, boiled down:
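Mouse forebrain membrane preparation incubated 2 h with chemical and radioligand; bound radioactivity counted after filtration. Single-concentration duplicate screen at 25 uM, then concentration series to 50 uM max for hits, DMSO as baseline.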

In assay [3] the test system is 5-hydroxytryptamine receptor 2C (pig). The assay can be described thus: NVS_GPCR_p5HT2C: NovaScreen (NVS) G Protein-Coupled Receptor Assay for pig Serotonin, 5-Hydroxytryptamine Receptor 2C (5HT2C) (AID 2283288). The essentials: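 Radioligand displacement on membranes from pig choroid plexus, detected by filter scintillation counting after 1 h. Tested first at a single 25 uM in duplicate, then in concentration-response for actives; DMSO served as baseline.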

Assay [4] addresses rat Adrenergic, Alpha 1, Non-selective Receptor (Adra1), Adra1a (gene 29412) (UniProt P43140). The assay can be described thus: NVS_GPCR_rAdra1_NonSelective: NovaScreen (NVS) G Protein-Coupled Receptor Assay for rat Adrenergic, Alpha 1, Non-selective Receptor (Adra1) (AID 2283289). The method, boiled down:
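Chemicals first screened in duplicate at 25 uM, then actives tested in concentration series up to 50 uM. Binding measured as displacement of radioligand from rat forebrain membrane receptors, 1 h, filtration with scintillation readout; DMSO baseline.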

Assay [5] has as its target human Opioid Receptor Mu (Opiate Mu), OPRM1 (gene 4988) (UniProt P35372). Put plainly: NVS_GPCR_hOpiate_mu: NovaScreen (NVS) G Protein-Coupled Receptor Assay for human Opioid Receptor Mu (Opiate Mu) (AID 2283290).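 Also: hits lower bound tracer signal versus DMSO meaning displacement of the ligand.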 The method, boiled down: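 Here, radioligand binding to CHO-extracted receptor was measured after 2.5 h using filter-based scintillation detection. Initial single-concentration screening used 25 uM in duplicate with plate controls; confirmed actives went to concentration-response testing.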

For assay [6], the target named is guinea pig Bradykinin Receptor B2 (BK2), BDKRB2 (gene 100135486) (UniProt O70526). The assay can be described thus: NVS_GPCR_gBK2: NovaScreen (NVS) G Protein-Coupled Receptor Assay for guinea pig Bradykinin Receptor B2 (BK2) (AID 2283292). The essentials:
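Guinea pig ileum membrane preparation incubated 1 h with radioligand and test chemical; bound counts measured after filtration. Primary duplicate screening at 25 uM, then singleton concentration series with a 50 uM top dose; DMSO as baseline.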

The target in assay [7] is guinea pig Serotonin, 5-Hydroxytryptamine Receptor 4 (5HT4), HTR4 (gene 100135548) (UniProt O70528). Put plainly: NVS_GPCR_g5HT4: NovaScreen (NVS) G Protein-Coupled Receptor Assay for guinea pig Serotonin, 5-Hydroxytryptamine Receptor 4 (5HT4) (AID 2283294). The method, boiled down:
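Compounds first screened in duplicate at 25 uM, actives followed up in concentration series. Binding measured as displacement of specific radioligand from guinea pig striatal membranes, 1 h, filter-based scintillation read-out versus DMSO baseline.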

In assay [8] the target is rat Serotonin, 5-Hydroxytryptamine Receptor (5HT), Non-Selective Binding, Htr1a (gene 24473) (UniProt P19327). Put plainly: NVS_GPCR_r5HT_NonSelective: NovaScreen (NVS) G Protein-Coupled Receptor Assay for rat Serotonin, 5-Hydroxytryptamine Receptor (5HT), Non-Selective Binding (AID 2283295). The method, boiled down:
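Rat cortex membrane preparation incubated 1 h with radioligand and test chemical; bound radioactivity counted after filtration. Screening began in duplicate at 25 uM with concentration-series follow-up; fitting relative to DMSO.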

For assay [9], the target named is rat Adrenergic, Alpha 1A Receptor (Adra1A), Adra1a (gene 29412) (UniProt P43140). Put plainly: NVS_GPCR_rAdra1A: NovaScreen (NVS) G Protein-Coupled Receptor Assay for rat Adrenergic, Alpha 1A Receptor (Adra1A) (AID 2283296). The method, boiled down:
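Filter radiodetection after 1 h competitive binding on CEC-pretreated rat cortical membranes. Duplicate single-point screening at 25 uM; active chemicals retested across concentration series.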

Assay [10] relates to rat Adrenergic, Alpha 1B Receptor (Adra1B), gene 24173. Put plainly: NVS_GPCR_rAdra1B: NovaScreen (NVS) G Protein-Coupled Receptor Assay for rat Adrenergic, Alpha 1B Receptor (Adra1B) (AID 2283297). The essentials:
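Filter-binding radioligand competition on membranes from rat liver, read after 1 h by scintillation counting. Single-concentration duplicate screen at 25 uM, followed by concentration-response on actives, normalised to DMSO.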

Assay [11] addresses rat Adrenergic Receptor, Alpha 2 (Adra2), Non-selective Binding, Adra2a (gene 25083) (UniProt P22909). The assay can be described thus: NVS_GPCR_rAdra2_NonSelective: NovaScreen (NVS) G Protein-Coupled Receptor Assay for rat Adrenergic Receptor, Alpha 2 (Adra2), Non-selective Binding (AID 2283299). The method, boiled down:
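Filter-based scintillation counting of radioligand binding to rat cortical membrane receptors, measured 1.25 hours post-dosing; loss of signal versus DMSO indicates displacement. Initial single-concentration duplicate at 25 uM, then concentration series.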

The target of assay [12] is rat Serotonin, 5-Hydroxytryptamine Receptor 1 (5HT1), Non-Selective Binding, Htr1a (gene 24473) (UniProt P19327). Put plainly: NVS_GPCR_r5HT1_NonSelective: NovaScreen (NVS) G Protein-Coupled Receptor Assay for rat Serotonin, 5-Hydroxytryptamine Receptor 1 (5HT1), Non-Selective Binding (AID 2283286). The essentials: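 Binding of a radioligand to rat cortex membranes is read by filtration and scintillation counting after 1 h. Compounds were screened at 25 uM in duplicate. Actives were then titrated to a top of 50 uM. DMSO is the baseline.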
Sequence of rat Serotonin, 5-Hydroxytryptamine Receptor 1 (5HT1), Non-Selective Binding, Htr1a (gene 24473) (P19327 whole entry, looked up): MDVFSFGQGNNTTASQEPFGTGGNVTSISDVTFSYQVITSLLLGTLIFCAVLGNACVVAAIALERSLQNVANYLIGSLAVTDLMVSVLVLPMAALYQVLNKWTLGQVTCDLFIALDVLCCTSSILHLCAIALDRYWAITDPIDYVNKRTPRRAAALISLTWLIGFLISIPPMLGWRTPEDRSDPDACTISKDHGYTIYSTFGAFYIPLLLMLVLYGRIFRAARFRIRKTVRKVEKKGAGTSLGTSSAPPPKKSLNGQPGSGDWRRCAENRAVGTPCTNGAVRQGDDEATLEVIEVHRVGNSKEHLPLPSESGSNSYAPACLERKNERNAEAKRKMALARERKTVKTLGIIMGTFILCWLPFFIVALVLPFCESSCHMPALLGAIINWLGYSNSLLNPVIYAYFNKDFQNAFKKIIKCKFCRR

Assay [13] concerns the target rat Gamma-Aminobutyric Acid Type B Receptor (GABBR), Gabbr1 (gene 81657) (UniProt Q9Z0U4). The assay can be described thus: NVS_GPCR_rGABBR: NovaScreen (NVS) G Protein-Coupled Receptor Assay for rat Gamma-Aminobutyric Acid Type B Receptor (GABBR) (AID 2283301). The method, boiled down: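 Rat cortical membrane preparation, competitive radioligand binding for 1 h with filtration and scintillation readout. Actives from duplicate single-point 25 uM screening proceeded to concentration series with 50 uM top concentration.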

For assay [14], the target named is human Vasopressin 1A Receptor (V1A), AVPR1A (gene 552) (UniProt P37288). Put plainly: NVS_GPCR_hV1A: NovaScreen (NVS) G Protein-Coupled Receptor Assay for human Vasopressin 1A Receptor (V1A) (AID 2283284). The essentials:
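Single-concentration duplicate screen at 25 uM, with concentration-response follow-up (top 50 uM) for actives. The assay measured displacement of a radioligand from human platelet-derived receptor after 1.5 h, detected by filtration and scintillation counting.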

In assay [15] the target is rat Histamine Receptor (H3), Hrh3 (gene 85268) (UniProt Q9QYN8). The assay can be described thus: NVS_GPCR_rH3: NovaScreen (NVS) G Protein-Coupled Receptor Assay for rat Histamine Receptor (H3) (AID 2283303). The essentials: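 Filter-binding radioligand competition on rat forebrain membranes, 1 h incubation; compounds screened at 25 µM in duplicate and followed in concentration series to 50 µM, loss of bound signal vs DMSO.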
Sequence of rat Histamine Receptor (H3), Hrh3 (gene 85268) (Q9QYN8 whole entry, looked up): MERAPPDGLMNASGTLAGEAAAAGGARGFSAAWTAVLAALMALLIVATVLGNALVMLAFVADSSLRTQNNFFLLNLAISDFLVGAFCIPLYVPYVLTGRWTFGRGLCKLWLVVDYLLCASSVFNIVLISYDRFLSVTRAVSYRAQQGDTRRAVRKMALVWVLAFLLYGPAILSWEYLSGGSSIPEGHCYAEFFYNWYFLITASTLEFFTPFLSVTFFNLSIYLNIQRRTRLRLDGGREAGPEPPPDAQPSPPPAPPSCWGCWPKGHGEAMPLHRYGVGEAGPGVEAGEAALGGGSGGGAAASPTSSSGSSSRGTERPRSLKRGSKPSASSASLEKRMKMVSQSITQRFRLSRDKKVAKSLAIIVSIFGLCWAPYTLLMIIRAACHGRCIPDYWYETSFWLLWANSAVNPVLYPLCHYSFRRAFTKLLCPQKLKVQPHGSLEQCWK

Assay [16] concerns the target rat Adrenergic Receptor, Beta (Adrb), Non-selective Binding, Adrb1 (gene 24925) (UniProt P18090). The assay can be described thus: NVS_GPCR_rAdrb_NonSelective: NovaScreen (NVS) G Protein-Coupled Receptor Assay for rat Adrenergic Receptor, Beta (Adrb), Non-selective Binding (AID 2283298). The essentials:
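Rat cortical membranes incubated 1 h with beta-adrenergic radioligand and test chemical; bound ligand measured by filtration and scintillation counting. Screen at 25 uM duplicate, then concentration series with 50 uM maximum; loss of signal versus DMSO.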

Assay [17] deals with mouse Cholecystokinin, CCK1 Receptor (CCKA), Cckar (gene 12425) (UniProt O08786). The assay can be described thus: NVS_GPCR_mCCKAPeripheral: NovaScreen (NVS) G Protein-Coupled Receptor Assay for mouse Cholecystokinin, CCK1 Receptor (CCKA) (AID 2283285). The essentials: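 Chemicals were first screened in duplicate at 25 uM, with those meeting threshold (e.g., 30% inhibition) retested in singleton concentration series to 50 uM maximum. Binding of radioligand to mouse pancreatic membranes was read after 2 h by filtration and scintillation counting.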

Sequence of guinea pig Serotonin, 5-Hydroxytryptamine Receptor 4 (5HT4), HTR4 (gene 100135548) (O70528 whole entry, looked up): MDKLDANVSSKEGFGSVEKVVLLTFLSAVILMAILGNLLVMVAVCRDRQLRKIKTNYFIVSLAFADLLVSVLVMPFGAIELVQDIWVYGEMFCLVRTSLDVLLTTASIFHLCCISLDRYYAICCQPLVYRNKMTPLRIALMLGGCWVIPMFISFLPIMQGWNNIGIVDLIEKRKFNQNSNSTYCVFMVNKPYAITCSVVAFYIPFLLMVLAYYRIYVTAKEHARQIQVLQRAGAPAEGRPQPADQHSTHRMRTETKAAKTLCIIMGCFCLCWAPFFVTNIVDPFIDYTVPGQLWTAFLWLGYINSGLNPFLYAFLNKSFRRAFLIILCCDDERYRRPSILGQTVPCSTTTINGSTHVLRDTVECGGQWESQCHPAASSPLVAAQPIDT
Sequence of rat Adrenergic Receptor, Alpha 2 (Adra2), Non-selective Binding, Adra2a (gene 25083) (P22909 whole entry, looked up): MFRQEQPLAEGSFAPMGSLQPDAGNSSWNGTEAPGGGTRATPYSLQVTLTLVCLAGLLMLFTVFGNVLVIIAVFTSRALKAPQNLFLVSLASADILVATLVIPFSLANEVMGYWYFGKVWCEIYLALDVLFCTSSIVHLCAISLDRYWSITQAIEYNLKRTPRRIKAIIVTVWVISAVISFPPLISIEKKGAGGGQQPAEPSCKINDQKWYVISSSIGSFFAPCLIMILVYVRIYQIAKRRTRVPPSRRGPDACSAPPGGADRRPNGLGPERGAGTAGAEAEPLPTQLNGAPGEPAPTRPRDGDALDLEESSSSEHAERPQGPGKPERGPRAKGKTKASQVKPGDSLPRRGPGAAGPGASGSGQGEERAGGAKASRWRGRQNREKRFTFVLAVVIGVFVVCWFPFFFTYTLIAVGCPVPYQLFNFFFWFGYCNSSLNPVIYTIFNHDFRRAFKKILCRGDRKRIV
Sequence of human Opioid Receptor Mu (Opiate Mu), OPRM1 (gene 4988) (P35372 whole entry, looked up): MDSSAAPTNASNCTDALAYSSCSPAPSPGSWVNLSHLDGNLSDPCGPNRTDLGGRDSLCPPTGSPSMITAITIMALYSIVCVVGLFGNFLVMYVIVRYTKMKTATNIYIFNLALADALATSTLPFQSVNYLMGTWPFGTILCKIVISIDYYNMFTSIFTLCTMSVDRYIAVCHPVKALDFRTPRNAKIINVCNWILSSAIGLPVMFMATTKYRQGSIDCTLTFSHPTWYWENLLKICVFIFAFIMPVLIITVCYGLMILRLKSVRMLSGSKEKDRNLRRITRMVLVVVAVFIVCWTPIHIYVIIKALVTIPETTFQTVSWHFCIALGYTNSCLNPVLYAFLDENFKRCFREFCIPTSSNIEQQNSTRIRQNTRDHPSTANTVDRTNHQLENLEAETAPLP
Sequence of rat Serotonin, 5-Hydroxytryptamine Receptor (5HT), Non-Selective Binding, Htr1a (gene 24473) (P19327 whole entry, looked up): as the sequence (P19327 whole entry, looked up) above
Sequence of rat Gamma-Aminobutyric Acid Type B Receptor (GABBR), Gabbr1 (gene 81657) (Q9Z0U4 whole entry, looked up): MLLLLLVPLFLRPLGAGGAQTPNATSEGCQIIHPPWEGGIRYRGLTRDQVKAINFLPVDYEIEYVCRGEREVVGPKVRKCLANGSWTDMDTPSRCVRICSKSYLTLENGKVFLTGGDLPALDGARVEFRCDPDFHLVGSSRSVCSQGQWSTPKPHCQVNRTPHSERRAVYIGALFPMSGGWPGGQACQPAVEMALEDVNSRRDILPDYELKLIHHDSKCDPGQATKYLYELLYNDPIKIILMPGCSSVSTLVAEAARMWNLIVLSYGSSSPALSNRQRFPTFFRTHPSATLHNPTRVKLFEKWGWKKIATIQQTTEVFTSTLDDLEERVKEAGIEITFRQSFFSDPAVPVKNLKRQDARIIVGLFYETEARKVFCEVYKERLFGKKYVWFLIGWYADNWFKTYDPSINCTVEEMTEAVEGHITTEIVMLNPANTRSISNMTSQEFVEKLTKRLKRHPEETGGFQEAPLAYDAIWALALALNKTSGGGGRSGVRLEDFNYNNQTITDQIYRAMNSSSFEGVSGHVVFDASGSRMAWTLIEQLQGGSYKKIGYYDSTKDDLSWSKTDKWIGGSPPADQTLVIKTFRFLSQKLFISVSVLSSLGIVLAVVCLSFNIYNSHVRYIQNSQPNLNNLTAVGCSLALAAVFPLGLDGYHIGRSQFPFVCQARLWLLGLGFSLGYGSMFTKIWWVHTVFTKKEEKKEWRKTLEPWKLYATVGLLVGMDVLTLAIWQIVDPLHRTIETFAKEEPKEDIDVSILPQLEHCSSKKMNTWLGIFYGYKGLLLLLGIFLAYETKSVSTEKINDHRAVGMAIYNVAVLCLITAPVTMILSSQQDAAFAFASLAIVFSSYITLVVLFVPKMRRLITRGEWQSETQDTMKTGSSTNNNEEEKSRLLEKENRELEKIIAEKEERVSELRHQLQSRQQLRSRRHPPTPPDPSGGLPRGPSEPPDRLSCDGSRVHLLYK
Sequence of rat Adrenergic, Alpha 1A Receptor (Adra1A), Adra1a (gene 29412) (P43140 whole entry, looked up): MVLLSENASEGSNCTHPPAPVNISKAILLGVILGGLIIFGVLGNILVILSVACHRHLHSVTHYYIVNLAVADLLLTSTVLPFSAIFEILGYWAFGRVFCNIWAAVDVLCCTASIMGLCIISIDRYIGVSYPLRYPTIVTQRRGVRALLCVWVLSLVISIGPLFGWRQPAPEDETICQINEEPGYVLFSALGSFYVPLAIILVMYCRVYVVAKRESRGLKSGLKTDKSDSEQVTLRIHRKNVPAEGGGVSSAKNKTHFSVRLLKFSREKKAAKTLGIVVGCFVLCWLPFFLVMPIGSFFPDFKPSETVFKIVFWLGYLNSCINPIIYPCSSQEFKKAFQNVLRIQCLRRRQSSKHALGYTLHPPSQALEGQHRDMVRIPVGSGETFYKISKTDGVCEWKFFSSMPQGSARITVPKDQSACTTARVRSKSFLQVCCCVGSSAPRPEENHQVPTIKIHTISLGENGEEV
Sequence of rat Adrenergic, Alpha 1, Non-selective Receptor (Adra1), Adra1a (gene 29412) (P43140 whole entry, looked up): as above
Sequence of guinea pig Bradykinin Receptor B2 (BK2), BDKRB2 (gene 100135486) (O70526 whole entry, looked up): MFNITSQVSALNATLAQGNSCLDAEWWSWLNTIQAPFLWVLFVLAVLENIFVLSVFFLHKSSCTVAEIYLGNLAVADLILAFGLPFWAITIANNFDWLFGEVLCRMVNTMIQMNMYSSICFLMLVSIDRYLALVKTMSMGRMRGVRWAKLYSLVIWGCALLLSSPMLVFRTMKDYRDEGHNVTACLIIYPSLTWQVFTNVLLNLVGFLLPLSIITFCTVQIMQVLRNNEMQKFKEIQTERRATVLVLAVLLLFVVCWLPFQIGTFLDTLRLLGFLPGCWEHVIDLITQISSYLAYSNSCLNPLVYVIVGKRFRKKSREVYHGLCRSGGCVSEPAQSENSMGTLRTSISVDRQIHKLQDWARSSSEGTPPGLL

Consider `CCCC(=O)OCCC(C)C`, for which the AC50 in assay [1] was 15 µM (active). Besides, the compound was classed as inactive in assay [2].
Consider `O=c1ccc2ccccc2o1`, for which the compound was called inactive in [3].
For the compound `COc1ccc2cc(S(=O)(=O)N[C@H](CC(=O)N[C@H](Cc3ccc(CN4[C@H](C)CCC[C@@H]4C)cc3)C(=O)N(C)C(C)C)c3ccc4c(c3)OCO4)ccc2c1`, the AC50 in assay [4] is 15.7 µM (active); in assay [5], 8.69 µM (active); in assay [6], 13.8 µM (active); in assay [7] it was 16.8 µM (active); in [10], 23.9 µM (active); in [11], 23.9 µM (active). Further, the compound was called inactive in assay [8] and in [9].
On to `Clc1cc(Cl)c2c(c1)N=C1CCCCCN1C2`, for which the AC50 was 6.44 µM (active) in assay [4]; 5.45 µM (active) in [7]; 3.54 µM (active) in assay [9]; 5.42 µM (active) in assay [10]; 1.57 µM (active) in assay [11].
With `c1ccc2n[nH]nc2c1`, the compound was called inactive in assay [3].
As for `COc1cccc([C@H](O)C2CCN(CCc3ccc(F)cc3)CC2)c1OC`, the AC50 was 25 µM (active) in assay [12]; 12.6 µM (active) in assay [5]; 25 µM (active) in assay [7]; 5.58 µM (active) in assay [8]; 0.26 µM (active) in assay [10]; 1.58 µM (active) in assay [11]. Besides, in assay [13], the compound was classed as inactive.
In the case of `CC1=CC(=O)/C(=C(/C)O)C(=O)O1`, the result in assay [12] was inactive.
Regarding `Clc1ccccc1C(c1ccccc1)(c1ccccc1)n1ccnc1`, the call in assay [5] was inactive.
`c1ccc(C[n+]2cccc3ccccc32)cc1`: the result in assay [14] and in [15] was inactive. Moreover, the AC50 in assay [4] was 11.7 µM (active); in assay [9] it was 11 µM (active).
Turning to `O=C(O)Cc1cc(I)c(Oc2ccc(O)c(I)c2)c(I)c1`, the compound was classed as inactive in assay [13].
For `CC(C)(C)c1cc(/C=C2\SC(N)=NC2=O)cc(C(C)(C)C)c1O`, the compound was classed as inactive in assay [3].
In the case of `Oc1ccc2ccccc2c1`, in assay [3], the AC50 is 9.86 µM (active).
Regarding `CCCCCCCCN(C)CCCCCCCC`, in assay [16], the compound was called inactive.
For the compound `CC[C@@H]1C[C@H](N(Cc2cc(C(F)(F)F)cc(C(F)(F)F)c2)C(C)=O)c2cc(C(F)(F)F)ccc2N1C(=O)OC(C)C`, the compound was called inactive in assay [12].
With `Cc1occc1C(=O)Nc1ccc(C(=O)N2CCC(F)(F)/C(=C\C(=O)N3CCC(N4CCCCC4)CC3)c3ccccc32)cc1`, the AC50 is 0.00237 µM (active) in [14]; 6.08 µM (active) in assay [4]; 0.579 µM (active) in assay [7]; 3.24 µM (active) in assay [10]; 4.22 µM (active) in assay [15]. The result in [3] and in [8] was inactive.
`O=c1c(-c2ccc(O)cc2)coc2cc(O)cc(O)c12`: in assay [4], the outcome was inactive.
As for `COc1cc(C(=O)NC2CCN(C)CC2)ccc1Nc1ncc2c(n1)N(C1CCCC1)CC(F)(F)C(=O)N2C`, the outcome in [12] and in assay [8] was inactive. In addition, the AC50 in assay [3] was 3.34 µM (active); in assay [4], 3.85 µM (active); in assay [5] it was 17.4 µM (active); in assay [6], 2.81 µM (active); in assay [7], 8.4 µM (active); in assay [9], 7.27 µM (active). In addition, the figures for the AC50 in assay [10] and in assay [15] were 15.5 µM (active) and 3.19 µM (active), respectively.
Consider `O=C(O)c1ccccc1-n1cc(C(=O)O)c(=O)c2cc(Nc3c(F)cc(F)cc3Cl)c(Cl)cc21`, for which the call in assay [2] was inactive.
With `Cc1ncc(CO)c(CO)c1O`, in assay [13], the compound was classed as inactive.
On to `Cc1cc2c(cc1C(F)(F)F)N(C(=O)Nc1ccc(Oc3cccnc3C)nc1)CC2`, for which the AC50 in [17] is 13.3 µM (active); in assay [3], 0.00211 µM (active); in assay [7], 5.92 µM (active); in assay [8], 0.43 µM (active). For the same compound, in assay [5], the compound was classed as inactive.
For `O=C1c2ccccc2C(=O)N1CCc1noc(-c2ccc(CN3CCCCCC3)s2)n1`, the AC50 in [4] was 9.19 µM (active); in [7] it was 4 µM (active); in assay [9], 5.59 µM (active); in assay [15], 16.8 µM (active). Besides, in assay [8], the compound was called inactive.
In the case of `CCCCOC(=O)c1ccc(O)cc1`, in [3], the AC50 is 25 µM (active). Besides, the compound was called inactive in [10].

In general, AC50 refers to the concentration giving half of the maximal activity seen.
